Data taken from the supplement of paper PMC6555819.

Assays:
Test in all cases: PBM binding z-score (relative to random genomic background probes); higher = stronger binding; sequences stand for … in GC…GCGATTGACAGCGTAGAATGAAGG
[1] = system: RARb homodimer (NR concentration 270 nM)
Procedure, shortened: (§1)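 Ligand-free nuclear receptor dimers were applied to custom Agilent 4×180K protein-binding microarrays whose double-stranded probes carried direct-repeat seeds, single-nucleotide variants, half-site ablations and random human genomic background sequences in 34-nt variable regions. Incubation lasted 1 h. Binding z-scores were computed against the random background probes from regression-normalized fluorescence.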

[2] = system: RARg:RXRa (NR concentration 270 nM, RXRa partner concentration 90 nM)
Procedure, shortened: as §1

[3] = system: RARg homodimer (NR concentration 270 nM)
Procedure, shortened: as §1

[4] = system: RXRa DBDmut IVT, anti-RXR (DBD mutation: RXRa K156A/R161A, NR concentration 90 nM)
Procedure, shortened: as §1

[5] = system: RXRa homodimer (NR concentration 180 nM)
Procedure, shortened: as §1

[6] = system: THRa:RXRa (NR concentration 90 nM, RXRa partner concentration 90 nM)
Procedure, shortened: as §1

[7] = system: THRa homodimer (NR concentration 90 nM)
Procedure, shortened: as §1

[8] = system: VDR homodimer (NR concentration 270 nM)
Procedure, shortened: as §1

Row | Sequence | PBM binding z-score [1] | PBM binding z-score [2] | PBM binding z-score [3] | PBM binding z-score [4] | PBM binding z-score [5] | PBM binding z-score [6] | PBM binding z-score [7] | PBM binding z-score [8]
1 | AGTCAAAGTTCACTAGATAACGTAAGATTCAGCT | 3.55 | 4.97 | 5.79 | 3.76 | 3.84 | 1.46 | -0.386 | 3.35
2 | TCTCGGAGGACACGAAGGTCGGAGCTTTCCAGAG | 1.42 | 1.23 | 1.5 | 0.608 | 0.322 | 1.64 | 0.121 | 0.0854
3 | CCCACTGGGCCAAAAAGGTCATTGATGCCGATAA | 4.44 | 4.8 | 4.56 | 0.161 | 5.23 | 3.02 | 0.878 | 2.74
4 | CATACAGCGTCAGCTAGGCCAGAGTAGGGACGGC | -0.506 | -0.321 | -0.175 | -0.697 | -0.412 | -0.637 | -0.62 | -0.797
5 | TAGCCTAGGCCATTGGGCCAGTATAGTACGCATC | -0.0575 | -0.137 | 0.339 | -1.16 | -0.506 | -0.321 | -0.972 | -0.404
6 | TTACCAAGGTGAATGTCGTTGATCCCTCTGTAGA | 0.851 | 0.459 | 0.367 | 0.1 | 0.711 | 1.82 | 0.923 | -0.448
7 | CCTACTGGGCCATCAGGTCATCGATATCAACGTT | 2.83 | 2.31 | 2.29 | 0.257 | 1.58 | 3.45 | 3.33 | 1.24
8 | GCTGCTAGGTCAGGTTGGTCAGATAACGGGTACG | 2.53 | 2.71 | 3.5 | 0.652 | 1.12 | 1.84 | 0.684 | 1.02
9 | TCGAGTAGGTTAGCCGGGGCATTCAGCCAACATA | 0.49 | 0.0604 | -0.231 | 0.227 | 0.332 | 1.17 | -0.114 | -0.000725
10 | ATATGTAGGTTACATCTGGGTCATTCAGGCTATG | 3.02 | 3.33 | 2.31 | 0.961 | 2.38 | 3.17 | 1.31 | 1.8
11 | ATCGAAAGGACGAAGGTGAGTATACCCACCCGAA | 0.646 | 1.11 | 1.26 | -0.397 | 0.555 | 0.23 | -0.316 | -0.271
12 | TCCAGTTGGTCAAAGGTCACACACTCGAAATGCG | 4.95 | 7.17 | 6.07 | 2.25 | 7.96 | 4.08 | 2.47 | 2.99
13 | GCGACTGGGGCAAAGCAGGTTACGATAAGGTTGG | 1.04 | 0.351 | 0.644 | -0.265 | 0.354 | 2.97 | 0.0259 | -0.24
14 | ACAACGAGGGCACGCTGAGTTGATAGCAGAGTAG | 0.921 | 2.12 | 2.44 | 2.16 | 1.24 | 1.75 | -0.067 | 2.04
15 | AGTCAAAGCTCAGGACGAGGTAACGTAAAGCACG | -0.228 | 0.0301 | 0.2 | -0.664 | -0.013 | 1.86 | 1.21 | -0.138
16 | TCTATTAGTTTATTAGGGCAACCGAAACAGCGGA | 1.56 | 1.15 | 1.09 | 1.92 | 0.82 | 1.54 | 1.62 | 1.29
17 | CAAACTAGGTCAGCGGAAGGTCAAAGTCCGCATG | 5.24 | 7.66 | 6.32 | 1.11 | 4.98 | 4.05 | 1.64 | 2.6
18 | CGAACTTGGTCAAGGACAGTGAATCTCCGCACGC | 0.692 | 0.479 | 1.1 | 0.243 | 0.275 | 1.89 | 1.37 | -0.254
19 | AGAATGAGGTTACGATCAGGGAAACAGAATACAT | 1.15 | 2.31 | 1.83 | 0.839 | 2.77 | 2.99 | 0.967 | 0.356

Row | Sequence | PBM binding z-score [1] | PBM binding z-score [2] | PBM binding z-score [3] | PBM binding z-score [4] | PBM binding z-score [5] | PBM binding z-score [6] | PBM binding z-score [7] | PBM binding z-score [8]
20 | CCTAGCAAGCCAATCTGGGTCACTCAAGGCTTGA | 1.9 | 0.58 | 0.537 | -0.0119 | 0.781 | 2.99 | 0.441 | 0.0159
21 | CGTCAAAGTTCAAGGTAACGTCACAGAAAGCAGC | 4.13 | 5.4 | 6.15 | 4.55 | 4.78 | 3.12 | 1.48 | 3.12
22 | CTAACGAGGGCATGAGTTGATAGCAAATGCCGAT | 0.671 | 1.31 | 1.61 | 2.41 | 1.06 | 1.2 | 0.0031 | 1.43
23 | TCGAGTAGGTTACCAATGGGCCATTCAGCTTTCT | 0.543 | 0.598 | 0.337 | 0.37 | 0.688 | 0.184 | -0.731 | -0.805
24 | CCGACTGGGGCAGTAAGGTTACCATACCATCCGG | 1.56 | 0.667 | 0.917 | -1.01 | 0.78 | 1.87 | 1.08 | 0.0425
25 | TTACCAAGGTGAAAAGTCGTTGATGCACGCCTTG | 0.298 | 0.676 | 0.264 | -0.185 | 1.15 | 1.37 | 0.0466 | -0.327
26 | TAACCTAGGTCATGCGGGCCAGTATAGTGTCGGC | 3.44 | 4.53 | 4.39 | 1.15 | 3.58 | 3.32 | 1.23 | 1.05
27 | ATCTTTAGGTAACAAGTTCAGTGAAAGAGAGGAC | 2.04 | 1.56 | 1.48 | 1.65 | 0.993 | 2.13 | 1.4 | 2.79
28 | TGAATGAGGTTATAAGATGAGGGAACGTTGCAAA | 0.278 | 1.31 | 1.12 | 0.817 | 1.76 | 1.77 | 0.282 | 0.388
29 | GCTGTTAGTTGAAAGGGCAACCGAATGATTCTCG | 2.03 | 1.49 | 1.43 | 0.773 | 1.23 | 0.729 | -0.379 | -0.0381
30 | TCGAGTACGTTAGGGGCATTCAGAATGGCGTCGA | 0.267 | 0.169 | -0.0328 | 3.64 | 0.3 | 0.637 | -0.622 | 5.05
31 | CGTGCAAGGTCAAAGGTCAGTGAAGAGATGACGG | 5.61 | 8.84 | 8.41 | 4.08 | 10.3 | 4.91 | 2.23 | 3.9
32 | ACTAGTTGGTCAGCCGAGGTCACACACAATTCGG | 4.36 | 4.25 | 4.08 | 0.998 | 4.34 | 5 | 4.33 | 4.04
33 | CCTTACGGGTCACGAGGTTATAGGACGACGAGCG | 3.83 | 6.08 | 5.52 | 1.46 | 7.19 | 3.68 | 1.02 | 1.85
34 | CCTTACGGGTCACGCGGTTATAGCACGACGAGCG | 3.87 | 5.86 | 5.88 | 1.3 | 6.68 | 3.17 | 0.416 | 1.19
35 | TCATATAGGTAAACAGGTGAAGGTCCGTAAGTTA | 0.91 | 0.737 | 0.389 | 1.36 | 0.85 | 0.707 | 0.377 | 0.32
36 | AGAATGAGGTTATACGTAGATCACGGAAGAAAGT | 0.646 | 1.96 | 1.21 | 2 | 2.38 | 2.11 | 0.348 | 0.934
37 | TGAATGAGGTTAACGATCAGGGAACGTGGCGTCG | 0.791 | 1.96 | 1.19 | 0.898 | 2.81 | 2.52 | 0.403 | 0.222
38 | TCTAGCAGGCCAAAGGGTCACTCAAGAGGTACGG | 4.55 | 4.65 | 4.35 | 0.568 | 4.24 | 2.51 | -0.172 | 1.2

Row | Sequence | PBM binding z-score [1] | PBM binding z-score [2] | PBM binding z-score [3] | PBM binding z-score [4] | PBM binding z-score [5] | PBM binding z-score [6] | PBM binding z-score [7] | PBM binding z-score [8]
39 | TTATATAGGTAAAAGGTGAAAGTCGGTGTGGTAA | 1.62 | 2.08 | 0.991 | 0.197 | 2.87 | 1.77 | 0.486 | 0.445
40 | AGTCAAAGTTCATCCAGGTAACGTAAGATATGCT | 3.81 | 5.56 | 5.81 | 4.61 | 4.49 | 3.57 | 0.915 | 5.17
41 | GCATATAGGTAATACAAGGTGAAATTCCGATTGT | 0.44 | 0.518 | 0.637 | 0.228 | 0.614 | 4.06 | 0.848 | 0.0965
42 | TCATACAGGTGAAGGTAACTCAGGTACGCAGTCG | 0.9 | 0.872 | 0.925 | 1.33 | 1.42 | 1.67 | 0.594 | 0.668
43 | AGAATGAGGTTATACGTAGTTCAGGGAAGAAAGT | 1.63 | 3.82 | 1.45 | 1.54 | 2.57 | 2.55 | 0.588 | 1.61
44 | GTGACTGGGGCATCAGCAGGTTACCATAACTTAA | 1.3 | 1.36 | 0.86 | -0.0186 | 0.481 | 1.09 | 0.198 | -0.0019
45 | CCTAGTGGGCCATTCAGAGGTCATTGATCATATG | 3.74 | 4.53 | 3.07 | 0.957 | 3.76 | 3.08 | 1.34 | 3.53
46 | TAGCCTAGGTCAGATCGGGCCCGTATACGCTATA | 1.94 | 2.58 | 3.06 | -0.297 | 1.37 | 2.39 | 0.0174 | -0.316
47 | TCATACAGGTAAATGCTAGGTGAAAGTCCGATCT | 0.654 | 0.462 | 0.278 | 1.48 | 0.593 | 1.47 | 0.878 | 0.146
48 | ATCGAAAGGTCGAAGGTGAGTATGCCCACCCGAA | 2.54 | 4.34 | 3.76 | 1.32 | 5.13 | 2.04 | -0.289 | 0.413
49 | TAGCCTAGGTCAGTCAGGGGCCAGTATAGAAAGC | 2.81 | 4.53 | 3.75 | -0.63 | 1.18 | 1.86 | 0.122 | 0.0513
50 | TCTGGTAGATCAACAGGAGGTTAAGAAAGATCGA | 0.385 | 0.66 | 0.298 | 0.299 | 0.827 | 0.849 | -0.374 | 0.00452
51 | TCTTGTAGCTCAGCAGGTTAAGAAAGCTGGCCAA | -0.305 | -0.557 | -0.799 | -0.298 | -0.011 | -0.123 | -0.926 | -0.952
52 | ATCTCTAGGTAACCTAGTTCAGTGAATGCCGAAC | 1.27 | 0.609 | 0.668 | 0.329 | 0.722 | 1.61 | 0.673 | 0.972
53 | CTGACTGGGGCATAAGGTTACCATAAGCCAGCCC | 1.92 | 1.99 | 1.46 | -0.277 | 1.4 | 2.42 | 1.35 | -0.328
54 | ATATGTAGATTAAGGGTCATTCAGGTTGGTTCGC | 3.42 | 3.56 | 2.52 | 2.22 | 4.48 | 3.17 | 1.19 | 4.19
55 | GATAAAGGGTCAAGGCCAGAGTACGCGTATTGAT | 4.87 | 6.46 | 6.91 | 2.52 | 6.59 | 3.38 | 0.263 | 2.36
56 | ACAGACAGGTGATGAAGGTAACTGAGGCTATCAT | 0.244 | 0.321 | 0.603 | -0.383 | 0.305 | 1.33 | -0.0787 | -0.259
